In PubChem BioAssay AID1159580 (chemical genetic matrix, 2015):
Among all 5,500 compounds or so, about 2,000 (36%) were called active. Inconclusive results (about 18%) are left out. Cut-off read from the data, not from the text of the source: active = normalized growth mostly below about 0.91 (no sharp cut-off); inconclusive = no clear call, values can overlap the other calls; inactive = mostly above about 0.92. The list shows a part of the results.

Experiment: chemical genetic growth profiling, strain panel (AID 1159580);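 note: tested at 20 µM; growth read once vehicle control cultures reached saturation at 30 °C; 1 = growth at the plate median or of vehicle wells; lower values mean less growth of the strain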
Settings: S. cerevisiae deletion strains, growth OD

Measured: normalized growth

CC(C)Oc1ccc2c(=O)cc(-c3ccccc3)oc2c1
inactive: locus YAL021C, strain ccr4, hits give low values 0.956 | locus YAL026C, strain drs2, hits give low values 0.934 | locus YAL030W, strain snc1, hits give low values 0.955 | locus YBL061C, strain skt5, hits give low values 0.929 | locus YBR009C, strain hhf1, hits give low values 0.952 | locus YBR023C, strain chs3, hits give low values 0.944 | locus YBR171W, strain sec66, hits give low values 0.912 | locus YBR229C, strain ROT2, hits give low values 0.915 | locus YBR231C, strain swc5, hits give low values 0.937 | locus YBR279W, strain paf1, hits give low values 0.963 | locus YCL011C, strain gbp2, hits give low values 0.923 | locus YCL016C, strain dcc1, hits give low values 0.94 | locus YCL069W, strain vba3, hits give low values 0.95 | locus YCR088W, strain abp1, hits give low values 0.933 | locus YDL005C, strain med2, hits give low values 0.96 | locus YDL035C, strain GPR1, hits give low values 0.984 | locus YDL040C, strain nat1, hits give low values 0.953 | locus YDL074C, strain BRE1, hits give low values 0.871 | locus YDL101C, strain DUN1, hits give low values 0.938 | locus YDR001C, strain nth1, hits give low values 0.943 | locus YDR069C, strain doa4, hits give low values 0.972 | locus YDR150W, strain NUM1, hits give low values 0.937 | locus YDR159W, strain sac3, hits give low values 0.919 | locus YDR162C, strain NBP2, hits give low values 0.953 | locus YDR195W, strain ref2 1.03 | locus YDR297W, strain sur2, hits give low values 0.95 | locus YDR334W, strain swr1, hits give low values 0.953 | locus YDR335W, strain msn5, hits give low values 0.962 | locus YEL037C, strain rad23, hits give low values 0.953 | locus YEL061C, strain CIN8 (second series), hits give low values 0.916 | locus YER015W, strain faa2, hits give low values 0.962 | locus YER016W, strain bim1, hits give low values 0.956 | locus YER111C, strain swi4, hits give low values 0.959 | locus YER167W, strain BCK2, hits give low values 0.925 | locus YFR010W, strain ubp6, hits give low values 0.936 | locus YGL167C, strain pmr1, hits give low values 0.946 | locus YGL173C, strain kem1, hits give low values 0.943 | locus YGL240W, strain doc1, hits give low values 0.901 | locus YGL248W, strain PDE1, hits give low values 0.912 | locus YGL253W, strain hxk2, hits give low values 0.926 | locus YGR078C, strain PAC10, hits give low values 0.903 | locus YGR135W, strain pre9, hits give low values 0.907 | locus YGR252W, strain gcn5, hits give low values 0.827 | locus YHR013C, strain ard1, hits give low values 0.859 | locus YHR027C, strain rpn1, hits give low values 0.947 | locus YHR030C, strain SLT2, hits give low values 0.92 | locus YIL066C, strain RNR3, hits give low values 0.939 | locus YIL073C, strain SPO22, hits give low values 0.921 | locus YJL092W, strain hpr5, hits give low values 0.928 | locus YJL095W, strain BCK1 (second series), hits give low values 0.948 | locus YJL095W, strain BCK1, hits give low values 0.888 | locus YJL115W, strain asf1, hits give low values 0.958 | locus YJL154C, strain vps35, hits give low values 0.952 | locus YJL164C, strain tpk1, hits give low values 0.923 | locus YJL187C, strain SWE1 (second series), hits give low values 0.906 | locus YJL187C, strain SWE1, hits give low values 0.951 | locus YJR043C, strain POL32, hits give low values 0.941 | locus YJR075W, strain HOC1, hits give low values 0.904 | locus YKL160W, strain elf1, hits give low values 0.913 | locus YKL190W, strain CNB1, hits give low values 0.945 | locus YKR026C, strain gcn3, hits give low values 0.934 | locus YKR091W, strain srl3, hits give low values 0.965 | locus YLL001W, strain dnm1, hits give low values 0.951 | locus YLL026W, hits give low values 0.955 | locus YLL041C, strain sdh2, hits give low values 0.957 | locus YLR027C, strain aat2, hits give low values 0.957 | locus YLR039C, strain RIC1, hits give low values 0.815 | locus YLR058C, strain SHM2, hits give low values 0.915 | locus YLR258W, strain gsy2, hits give low values 0.948 | locus YLR262C, strain YPT6, hits give low values 0.861 | locus YLR268W, strain sec22, hits give low values 0.906 | locus YLR342W, strain FKS1 (second series), hits give low values 0.911 | locus YLR342W, strain FKS1, hits give low values 0.916 | locus YLR357W, strain rsc2, hits give low values 0.869 | locus YLR370C, strain arc18, hits give low values 0.941 | locus YLR384C, strain iki3, hits give low values 0.944 | locus YML032C, strain rad52, hits give low values 0.908 | locus YML120C, strain ndi1, hits give low values 0.963 | locus YMR058W, strain fet3, hits give low values 0.916 | locus YMR125W, strain sto1, hits give low values 0.953 | locus YMR129W, hits give low values 0.952 | locus YMR231W, strain pep5, hits give low values 0.969 | locus YMR263W, strain SAP30, hits give low values 0.893 | locus YMR307W, strain GAS1, hits give low values 0.791 | locus YNL067W, strain RPL9B, hits give low values 0.93 | locus YNL128W, strain TEP1, hits give low values 0.941 | locus YNL209W, strain ssb2, hits give low values 0.971 | locus YNL233W, strain BNI4, hits give low values 0.901 | locus YNL248C, strain rpa49, hits give low values 0.919 | locus YNL322C, strain KRE1 (second series), hits give low values 0.946 | locus YNR049C, strain mso1, hits give low values 0.943 | locus YOL012C, strain htz1 1.5 | locus YOR001W, strain rrp6, hits give low values 0.896 | locus YOR061W, strain CKA2, hits give low values 0.912 | locus YOR070C, strain gyp1, hits give low values 0.961 | locus YOR080W, strain dia2, hits give low values 0.965 | locus YOR083W, strain WHI5, hits give low values 0.928 | locus YOR106W, strain vam3, hits give low values 0.917 | locus YOR136W, strain idh2, hits give low values 0.938 | locus YOR184W, strain ser1, hits give low values 0.9 | locus YOR265W, strain rbl2, hits give low values 0.96 | locus YPL078C, strain atp4, hits give low values 0.905 | locus YPL106C, strain sse1, hits give low values 0.928 | locus YPL240C, strain hsp82, hits give low values 0.95 | strain wtn01, hits give low values 0.909
active: locus YAL013W, strain DEP1, hits give low values 0.892 | locus YBR021W, strain FUR4, hits give low values 0.844 | locus YCL029C, strain bik1, hits give low values 0.88 | locus YCL061C, strain MRC1, hits give low values 0.918 | locus YDL185W, strain tfp1, hits give low values 0.423 | locus YDL192W, strain arf1, hits give low values 0.884 | locus YDR101C, strain arx1, hits give low values 0.906 | locus YDR137W, strain rgp1, hits give low values 0.834 | locus YDR318W, strain mcm21, hits give low values 0.885 | locus YDR388W, hits give low values 0.876 | locus YDR392W, strain spt3, hits give low values 0.358 | locus YDR502C, strain sam2, hits give low values 0.904 | locus YEL003W, strain gim4, hits give low values 0.887 | locus YEL061C, strain CIN8, hits give low values 0.923 | locus YER110C, hits give low values 0.886 | locus YER155C, strain BEM2 (second series), hits give low values 0.679 | locus YER155C, strain BEM2, hits give low values 0.85 | locus YGL078C, strain dbp3, hits give low values 0.815 | locus YGL086W, strain mad1, hits give low values 0.91 | locus YGL227W, strain vid30, hits give low values 0.905 | locus YHR079C, strain IRE1 (second series), hits give low values 0.888 | locus YHR094C, strain hxt1, hits give low values 0.879 | locus YHR129C, strain ARP1, hits give low values 0.916 | locus YHR142W, strain chs7, hits give low values 0.735 | locus YHR200W, strain rpn10, hits give low values 0.869 | locus YIL125W, strain kgd1, hits give low values 0.715 | locus YIR030C, strain dcg1, hits give low values 0.878 | locus YJL129C, strain trk1, hits give low values 0.815 | locus YJL134W, strain LCB3, hits give low values 0.909 | locus YJL166W, strain qcr8, hits give low values 0.893 | locus YJL168C, strain set2, hits give low values 0.872 | locus YKL009W, strain mrt4, hits give low values 0.452 | locus YKL068W, hits give low values 0.797 | locus YKL085W, strain MDH1 (second series), hits give low values 0.667 | locus YKL085W, strain MDH1, hits give low values 0.667 | locus YKR001C, strain vps1, hits give low values 0.83 | locus YLR102C, strain apc9, hits give low values 0.881 | locus YLR221C, strain rsa3, hits give low values 0.895 | locus YLR262C, strain YPT6 (second series), hits give low values 0.821 | locus YLR320W, strain mms22, hits give low values 0.785 | locus YLR330W, strain CHS5, hits give low values 0.896 | locus YLR371W, strain rom2, hits give low values 0.898 | locus YLR418C, strain cdc73, hits give low values 0.814 | locus YML016C, strain PPZ1, hits give low values 0.91 | locus YML124C, strain tub3, hits give low values 0.867 | locus YMR078C, strain ctf18, hits give low values 0.839 | locus YMR205C, strain PFK2, hits give low values 0.844 | locus YMR223W, strain ubp8, hits give low values 0.9 | locus YNL071W, strain lat1, hits give low values 0.734 | locus YNL250W, strain rad50, hits give low values 0.767 | locus YNL271C, strain bni1, hits give low values 0.794 | locus YNL298W, strain CLA4, hits give low values 0.538 | locus YNL307C, strain MCK1, hits give low values 0.848 | locus YNR052C, strain pop2, hits give low values 0.908 | locus YOL147C, strain pex11, hits give low values 0.872 | locus YOR069W, strain VPS5, hits give low values 0.925 | locus YOR144C, strain elg1, hits give low values 0.874 | locus YOR270C, strain vph1, hits give low values 0.731 | locus YOR290C, strain snf2, hits give low values 0.797 | locus YOR316C, strain cot1, hits give low values 0.875 | locus YPL051W, strain arl3, hits give low values 0.897 | locus YPR119W, strain clb2, hits give low values 0.856 | locus YPR141C, strain kar3, hits give low values 0.802 | locus YPR163C, strain tif3, hits give low values 0.906 | locus YPR167C, strain met16, hits give low values 0.873
